These results are taken from the OligoGym collection.
Note: reference of the scale not given here.

The first test has as its target BOLA1. The test can be described thus: pooled miR-30 sensor sort-seq; sequence = guide strand. Conditions: shRNA.
In turn, TCTCGTTGCGAAGCTCTAGCAC showed a sensor-assay potency score (higher = more potent) of -0.674.
The same measure, in the same setting: the value for TTGCGAAGCTCTAGCACCTCGG was -0.666; that for TGGGGGGCTAGTGTCCAGCTGA was -1.56.
On the same count and under the same terms, next, TGATTCTTCTCTTTTCTCGGGT: 0.0423; TAACATGGAACATCCGGGCTGC: 0.946; TAGGGGGCTCAGTCCCTCGAAA: -1.29.
Sequence TGCGAAGCTCTAGCACCTCGGG yielded a sensor-assay potency score (higher = more potent) of -1.19.

The target in a further test is BOP1. The test is described as above. Conditions: shRNA.
With TTGGGCATCAGCTTCTTGGTGA, the sensor-assay potency score (higher = more potent) was 0.503.
TTGACGGGCACCAGCAAGGGGT came in with a sensor-assay potency score (higher = more potent) of -1.16.
Regarding TCAAACCACACCAGCTTGCTAT, the sensor-assay potency score (higher = more potent) is -1.16.
The same measure, in the same setting: next, ATCCAGGTCAAACCACACCAGC: -1.99.
Same read-out and setting: the value for TTCGTCATCATCCTCACTGCTG was 0.313; that for TCTACATTCACCCTCATCTTGC was -0.893; that for AGGATCGTCCATCTTGTCCAGG was -2.16.
The same measure, in the same setting: the value for TAGTCAGGATCGTCCATCTTGT was -0.541.
For TTCCTGGATGAAGCGTCCGTAG, the sensor-assay potency score (higher = more potent) was -1.83.
Still for that read-out and setting: the value for TTGTACACCATGCCATGGCAGA was -1.35.
Same read-out and setting: next, TTGCTATCGTAGCTCCCACAGA: -1.14; TTGATGGCGTGCACCATGCGAG: -1.27.

In another test the target is BRAP. Described as above. Conditions: shRNA.
For the sequence TTCTCTATCCGAACTATCTTGT, the sensor-assay potency score (higher = more potent) is -0.12.
Still for that read-out and setting: next, TAAATATGAATACTCTAACTGT: -0.208.
Still for that read-out and setting: next, TAGGAGATCATTTAGTTTGTGC: 0.0397; TTTCCTGAACACCACACTCAAA: -1.71; TAATCGCTACTTTCTCTCCTGG: -0.199.
On the same count and under the same terms, next, TTAGTAAATATGAATACTCTAA: -0.689; AAAACTATCCGCATCAGCCTGT: 0.418; TTTAGCTGAGTGCACTTTCTTT: -0.371.
TTTCTTTCCACAGACTGCTTTT: the sensor-assay potency score (higher = more potent) is -0.773.
The same measure, in the same setting: the value for TTTTACTTGCAACCAGTCGATG was -1.46.
Still for that read-out and setting: the value for TCTTCTATTGAGTTGAACTGGC was -0.232; that for TGACATACCGTCCACATCCTAT was -1.06.

Another test concerns the target BRD2. The test is described as above. The conditions noted are these: shRNA.
As for TTGGATTATATGCACAACTCGG, the sensor-assay potency score (higher = more potent) was -1.15.
Same read-out and setting: next, TTCTCATTCGCTTTCTTGGGGG: -0.27; TACATCAGCAGCAAACTCCTGT: 0.587; TAGGACAATATCATCAGTGGGC: 0.486.
The sequence TATAATTTTGTGATAATCCGGT yielded a sensor-assay potency score (higher = more potent) of 0.775.
Sequence TTATTTACAAGTTAGAATCAAC came in with a sensor-assay potency score (higher = more potent) of -0.816.
On the same count and under the same terms, the value for TTTGGGATTGGACACCTCCGGG was -1.12; that for TAATTTTGTGATAATCCGGTAG was 0.162; that for TGCAGTAACAGCAAGGAGCGGG was -0.301.
